PubChem BioAssay (NCATS)
Records with an inconclusive call do not appear. Calls of active or inactive are those of the source. Unless noted, calls come from the whole dose curve; as a rule, active = well fitted curve in the direction sought with a large enough effect; inconclusive = small, poorly fitted or top-dose-only effect, or another doubt; inactive = no such curve, though single readings can be large; an effect the other way counts as inactive or inconclusive.

How the values were obtained:
[1] = biological target: Lysosomal acid glucosylceramidase (Homo sapiens) (UniProt P04062); assay: Glucocerebrosidase-p2 (AID 348; in the data active = potency below about 10 µM; note: potency is the fitted concentration of half-maximal effect); details: purified GBA, blue fluorogenic substrate, 40 min
In short: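 Normal human glucocerebrosidase (0.2 nM) with blue fluorogenic substrate (80 uM final) in citrate/phosphate pH 5.9 with 10mM sodium taurocholate, 0.01% tween-20; 40 min RT, NaOH/glycine stop; fluorescence Ex 365/Em 440; AC50 from a titration from 0.6 nM upwards.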

[2] = AP1 Signaling Pathway (AID 357; active = well fitted curve in either direction with a large enough effect, not every such curve was filed as active;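 note: ME-180 reporter cells stimulated with EGF at its EC50 level; % is set by controls: 0 for no effect and ±100 for the full control effect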); details: ME-180 AP-1-bla reporter, EGF-induced, beta-lactamase ratio, 5 h; at 7.69 µM (top of the series) unless noted
In short: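 Titration-series screen for positive or negative modulators of EC50 EGF-induced signaling in ME-180 cells carrying an AP-1-driven beta-lactamase reporter. After 5 hours at 37 degrees Celsius, CCF4 460nm/530nm emission ratio gave %Activity; AC50 values derived.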

[3] = biological target: Cytochrome P450 1A2 (Homo sapiens) (UniProt P05177); assay: p450-cyp1a2 (AID 410; calls by dose curve; note: potency is the fitted concentration of half-maximal effect); details: recombinant CYP1A2, luciferin-ME demethylation, luminescence; series mostly up to 57 µM
In short: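 20nM CYP1A2, 100uM Luciferin-ME (=Km), 100mM KPO4; cpd 10 min RT; +NADPH regen, 60 min RT; stop/detect 20 min; luminescence. Normalized to furafylline 57 uM = full inhibition.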

[4] = NFAT Signaling Pathway (AID 444; active = well fitted curve in either direction with a large enough effect, not every such curve was filed as active;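 note: carbachol stimulus at about its EC50 of 1 µM final; % is set by controls: 0 for no effect and ±100 for the full control effect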); details: Jurkat NFAT-bla M1, carbachol, beta-lactamase ratio, 5 h; at 7.69 µM (top of the series) unless noted
In short: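 Jurkat cells carrying an NFAT-driven β-lactamase reporter and co-transfected muscarinic M1 receptor were treated with compound plus carbachol (1 uM final, an EC50 level) for 5 h at 37 °C. CCF4 loading followed for 1 h at RT; 460/530 nm ratio gave %activity.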

[5] = Stat Signaling Pathway (AID 446; active = well fitted curve in either direction with a large enough effect, not every such curve was filed as active;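 note: ME-180 cervical cancer cells given 40 pM IL-6 alongside compound; SIE-controlled beta-lactamase reporter measured as 460/530 nm FRET emission ratio; % is set by controls: 0 for no effect and ±100 for the full control effect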); details: ME-180 (cervical carcinoma) SIE beta-lactamase reporter, IL-6 stimulated, 5 h; at 7.69 µM (top of the series) unless noted
In short: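 Compound effects on IL-6-induced STAT reporter activity were measured in ME-180 cells. After overnight culture, cells were co-treated with 40 pM IL-6 for 5 hrs before beta-lactamase substrate loading at room temperature.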

[6] = biological target: Glucocorticoid receptor (Homo sapiens) (UniProt P04150); assay: GR-GFP Redistribution (AID 450;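 active = compounds whose dose series gives a full or clear partial fitted curve of increased nuclear translocation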; note: potency is the fitted concentration of half-maximal effect); details: U2OS GR-GFP nuclear translocation, laser cytometry, 2 h
[7] = biological target: Glucocorticoid receptor (Homo sapiens) (UniProt P04150); assay: GR-EFC Redistribution (AID 451; calls by dose curve; note: potency is the fitted concentration of half-maximal effect); details: CHO-K1 GR-EFC translocation, beta-gal luminescence, 2 h
In short: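 CHO-K1 cells stably expressing nuclear-localized β-gal enzyme acceptor and GR fused C-terminally to the enzyme donor fragment; ligand-driven nuclear translocation restores β-gal by complementation. Compounds titrated up to 46 uM final, 2 h at 37 °C; luminescence read.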

[8] = biological target: Mitogen-activated protein kinase 10 (Mus musculus) (UniProt Q61831); assay: JNK3 AlphaScreen Assay (AID 530; active = well fitted curve in either direction with a large enough effect, not every such curve was filed as active;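 note: kinase came from lysate of stimulated human HepG2 cells; signal reports phosphorylation of biotinylated GST-cJun 1-79 at Ser73 with 10 µM ATP; % is set by controls: 0 for no effect and ±100 for the full control effect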); details: JNK3 lysate, c-Jun phosphorylation; series mostly up to 57.1 µM
In short: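 Biotinylated GST-cJun(1-79) served as substrate for JNK3 in HepG2 lysates stimulated with IL-1beta and TNF-alpha. ATP was 10 uM final, pH 7.6. Ser73 phosphorylation was quantified by AlphaScreen (680 nm excitation).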

[9] = biological target: 3',5'-cyclic-AMP phosphodiesterase 4B (Homo sapiens) (UniProt Q07343); assay: qHTS Assay for Inhibitors of PDE-IV (AID 607; active = well fitted activation curve with a large enough effect in the main read-out, with a control signal flat, not every such curve was filed as active; note: % of control where 0% means no effect); details: HEK293 ACTOne CNG channel cells, membrane potential fluorescence; series mostly up to 22.9 µM
In short: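 ACTOne HEK293 cells carry a modified cAMP-gated CNG channel and express endogenous PDE4; plated 1000 cells/well, compounds up to 22.9 uM final. Membrane-potential dye fluorescence (ex 535/em 590) was read; parental cells received 10 uM forskolin + 100 uM RO 20-1724.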

[10] = biological target: Dual specificity protein kinase CLK4 (Homo sapiens) (UniProt Q9HAZ1); assay: qHTS Assay for Inhibitors of CDC-like Kinase 4 (Kinase-Glo Assay) (AID 1770); details: recombinant Clk4, Kinase-Glo ATP depletion luminescence; series mostly up to 66.7 µM; note: nearly all actives have a fitted effect of over 65% in size; note: potency is the fitted concentration of half-maximal effect
In short: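 Readout: Kinase-Glo luminescence from ATP left after a 4.5 h room-temperature reaction of 25 nM Clk4 with 100 uM RS peptide and 1 uM ATP (final). Buffer: 25 mM Tris pH 7.5, 10 mM MgCl2.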

[11] = biological target: Dual specificity protein kinase CLK4 (Homo sapiens) (UniProt Q9HAZ1); assay: qHTS Assay for Inhibitors of CDC-like Kinase 4 (ADP-Glo Assay) (AID 1771); details: recombinant CLK4, ADP-Glo luminescence; series mostly up to 80 µM; note: nearly all actives have a fitted effect of over 70% in size; note: potency is the fitted concentration of half-maximal effect
In short: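 25 nM Clk4, 100 uM RS peptide, 1 uM ATP (final); 2 mM MgCl2, 0.5 mM EGTA, 2.5 mM DTT, 0.01% Triton X-100; 1 hr RT. ADP-Glo readout: ATP depletion 45 min, conversion/luciferase 30 min, luminescence.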

[12] = biological target: Dual specificity protein kinase CLK4 (Homo sapiens) (UniProt Q9HAZ1); assay: qHTS Assay for Inhibitors of CDC-like Kinase 4 (ADP-FP Assay) (AID 1795); details: Transcreener ADP fluorescence polarization; series mostly up to 50 µM; note: nearly all actives have a fitted effect of over 60% in size; note: potency is the fitted concentration of half-maximal effect
In short: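 FP readout: Orange Transcreener ADP2 tracer (4 nM) plus ADP antibody, read after 30 min at room temperature. Kinase step: 6.25 nM Clk4, 100 uM RS peptide, 1 uM ATP, pH 7.5, 1 h.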

[13] = biological target: Ubiquitin carboxyl-terminal hydrolase 1 (Homo sapiens) (UniProt O94782); assay: Inhibitors of USP1/UAF1: Pilot qHTS (AID 504865); details: purified USP1/UAF1, Ub-rhodamine cleavage fluorescence; series mostly up to 54.9 µM;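 note: rhodamine fluorescence freed from ubiquitin-rhodamine substrate followed over time; top concentration of the series differs between compounds; % is set by controls: 0 for no effect and ±100 for the full control effect; nearly all actives have a fitted effect of over 35% in size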
In short: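 1nM USP1/UAF1 + cpd, 15 min RT; start w/ Ub-Rho 150nM final; kinetic FL 480/540 nm, 6 reads q60 s. Buffer 50mM HEPES pH 7.8, 0.5mM EDTA, 1mM TCEP, 0.01% Tween-20, 0.1 mg/ml BSA.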

[14] = Primary qHTS for small molecule stabilizers of the endoplasmic reticulum resident proteome: Secreted ER Calcium Modulated Protein (SERCaMP) assay (AID 1508630); details: SH-SY5Y GLuc-SERCaMP (Gaussia luciferase released on ER calcium loss) secretion, thapsigargin, luminescence; series mostly up to 38.4 µM; note: % is set by controls: 0 for no effect and ±100 for the full control effect
In short: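 The SH-SY5Y reporter protocol was run at 3 concentrations up to 38.3 uM (primary) or 11 concentrations (follow-up): 16 h compound, 100 nM thapsigargin for 4 h, then extracellular luciferase luminescence.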

[15] = biological target: Cytochrome P450 2C9 (Homo sapiens) (UniProt P11712); assay: qHTS Assay for Inhibitors and Substrates of Cytochrome P450 2C9 (AID 883); details: recombinant CYP2C9, luciferin-H luminescence, 60 min; series mostly up to 57.1 µM; note: nearly all actives have a fitted effect of over 60% in size; note: potency is the fitted concentration of half-maximal effect
In short: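 CYP2C9 deoxyluciferin hydroxylation, 37C, 60 min with NADPH regeneration; 10nM enzyme, 100uM Luciferin-H (KM). Glo detection reagent stopped reaction; luminescence normalized to sulphaphenazole (57uM) full inhibition.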

[16] = biological target: Cytochrome P450 3A4 (Homo sapiens) (UniProt P08684); assay: qHTS Assay for Inhibitors and Substrates of Cytochrome P450 3A4 (AID 884); details: recombinant CYP3A4, Luciferin-PPXE luminescence; series mostly up to 57.1 µM; note: nearly all actives have a fitted effect of over 50% in size; note: potency is the fitted concentration of half-maximal effect
In short: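 Luminescent readout of luciferin produced by CYP3A4 (20 nM) dealkylation of Luciferin-PPXE, 25 uM (its KM). NADPH-driven reaction ran 60 min at RT after 10 min compound preincubation; data scaled to 57 uM ketoconazole as 100% inhibition.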

[17] = biological target: Cytochrome P450 3A4 (Homo sapiens) (UniProt P08684); assay: qHTS Assay for Activators of Cytochrome P450 3A4 (AID 885); details: recombinant CYP3A4, Luciferin-PPXE luminescence, 60 min; series mostly up to 57.1 µM; note: nearly all actives have a fitted effect of over 65% in size
In short: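 CYP3A4 activity: Luciferin-PPXE O-dealkylation, 25uM substrate, 200mM KPO4, RT throughout. Read-out is luciferase luminescence; higher values reflect activation.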

[18] = biological target: Cytochrome P450 2D6 (Homo sapiens) (UniProt P10635); assay: qHTS Assay for Inhibitors and Substrates of Cytochrome P450 2D6 (AID 891); details: recombinant CYP2D6, luciferin-ME EGE luminescence; series mostly up to 57.1 µM; note: potency is the fitted concentration of half-maximal effect; nearly all actives have a fitted effect of over 60% in size
In short: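 Luminescent read-out of luciferin formed by 5 nM human CYP2D6 demethylating 30 uM Luciferin-ME EGE (Km level) over 60 min at room temperature after NADPH regeneration addition. Data normalized to full inhibition by 1.43 uM quinidine.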

[19] = biological target: Cytochrome P450 2C19 (Homo sapiens) (UniProt P33261); assay: qHTS Assay for Inhibitors and Substrates of Cytochrome P450 2C19 (AID 899); details: recombinant CYP2C19, luciferin-H EGE luminescence; series mostly up to 57.1 µM; note: potency is the fitted concentration of half-maximal effect; nearly all actives have a fitted effect of over 60% in size
In short: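 In 50mM KPO4, the reaction held 5nM enzyme and KM-level (10uM) Luciferin-H EGE; it ran 60 min at 37C after NADPH regeneration and a 10 min compound preincubation. Luminescence values were scaled to 57uM ketoconazole as complete inhibition.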

Chain of Lysosomal acid glucosylceramidase (Homo sapiens) (P04062 whole entry, looked up): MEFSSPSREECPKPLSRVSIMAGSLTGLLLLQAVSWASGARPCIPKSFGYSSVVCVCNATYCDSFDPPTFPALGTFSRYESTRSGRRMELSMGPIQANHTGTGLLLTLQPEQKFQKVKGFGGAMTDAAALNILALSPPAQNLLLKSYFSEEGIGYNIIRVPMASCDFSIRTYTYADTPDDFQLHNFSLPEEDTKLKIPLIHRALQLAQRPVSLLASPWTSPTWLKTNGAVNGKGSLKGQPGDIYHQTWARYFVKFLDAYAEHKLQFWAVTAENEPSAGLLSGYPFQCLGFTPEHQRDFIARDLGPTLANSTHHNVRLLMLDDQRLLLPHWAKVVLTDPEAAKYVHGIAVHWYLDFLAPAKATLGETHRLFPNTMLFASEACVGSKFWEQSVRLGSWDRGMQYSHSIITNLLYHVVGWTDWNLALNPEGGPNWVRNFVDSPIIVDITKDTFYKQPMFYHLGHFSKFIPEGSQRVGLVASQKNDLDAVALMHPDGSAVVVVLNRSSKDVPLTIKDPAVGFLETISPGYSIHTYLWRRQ
Chain of Glucocorticoid receptor (Homo sapiens) (P04150 whole entry, looked up, the tested form may be a part): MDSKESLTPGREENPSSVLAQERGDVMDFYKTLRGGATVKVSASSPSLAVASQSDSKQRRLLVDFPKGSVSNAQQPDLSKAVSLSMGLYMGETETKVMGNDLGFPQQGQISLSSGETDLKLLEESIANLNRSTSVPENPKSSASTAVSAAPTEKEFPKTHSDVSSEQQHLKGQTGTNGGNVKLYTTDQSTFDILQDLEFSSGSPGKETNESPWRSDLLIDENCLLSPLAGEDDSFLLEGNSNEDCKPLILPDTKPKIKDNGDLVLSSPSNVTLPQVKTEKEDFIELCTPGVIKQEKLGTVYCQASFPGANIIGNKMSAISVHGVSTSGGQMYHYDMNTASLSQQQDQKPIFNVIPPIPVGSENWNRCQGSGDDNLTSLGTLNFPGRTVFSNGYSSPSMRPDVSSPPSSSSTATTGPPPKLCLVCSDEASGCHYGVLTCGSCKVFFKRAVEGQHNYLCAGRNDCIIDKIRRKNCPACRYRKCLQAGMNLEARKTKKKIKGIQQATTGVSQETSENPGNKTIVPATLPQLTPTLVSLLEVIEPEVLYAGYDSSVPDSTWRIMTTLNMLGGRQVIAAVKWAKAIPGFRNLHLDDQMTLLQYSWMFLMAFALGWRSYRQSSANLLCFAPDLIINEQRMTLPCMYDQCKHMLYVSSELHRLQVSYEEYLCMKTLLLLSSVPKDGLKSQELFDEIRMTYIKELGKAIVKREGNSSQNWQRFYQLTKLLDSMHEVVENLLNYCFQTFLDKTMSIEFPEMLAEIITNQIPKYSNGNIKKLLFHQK
Chain of Cytochrome P450 3A4 (Homo sapiens) (P08684 whole entry, looked up): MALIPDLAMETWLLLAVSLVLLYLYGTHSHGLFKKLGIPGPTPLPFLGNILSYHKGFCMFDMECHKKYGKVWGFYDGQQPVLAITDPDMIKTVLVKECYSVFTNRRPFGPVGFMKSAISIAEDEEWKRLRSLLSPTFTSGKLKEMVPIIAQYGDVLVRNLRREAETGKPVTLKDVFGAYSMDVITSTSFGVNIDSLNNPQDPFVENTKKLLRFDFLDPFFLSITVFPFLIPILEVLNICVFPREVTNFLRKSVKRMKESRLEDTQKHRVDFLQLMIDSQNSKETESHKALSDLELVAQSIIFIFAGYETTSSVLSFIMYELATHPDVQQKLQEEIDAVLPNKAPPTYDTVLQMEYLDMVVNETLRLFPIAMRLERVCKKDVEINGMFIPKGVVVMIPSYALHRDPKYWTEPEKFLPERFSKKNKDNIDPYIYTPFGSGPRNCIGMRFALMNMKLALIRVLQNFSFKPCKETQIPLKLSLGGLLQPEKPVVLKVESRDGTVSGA
Chain of Dual specificity protein kinase CLK4 (Homo sapiens) (Q9HAZ1 whole entry, looked up): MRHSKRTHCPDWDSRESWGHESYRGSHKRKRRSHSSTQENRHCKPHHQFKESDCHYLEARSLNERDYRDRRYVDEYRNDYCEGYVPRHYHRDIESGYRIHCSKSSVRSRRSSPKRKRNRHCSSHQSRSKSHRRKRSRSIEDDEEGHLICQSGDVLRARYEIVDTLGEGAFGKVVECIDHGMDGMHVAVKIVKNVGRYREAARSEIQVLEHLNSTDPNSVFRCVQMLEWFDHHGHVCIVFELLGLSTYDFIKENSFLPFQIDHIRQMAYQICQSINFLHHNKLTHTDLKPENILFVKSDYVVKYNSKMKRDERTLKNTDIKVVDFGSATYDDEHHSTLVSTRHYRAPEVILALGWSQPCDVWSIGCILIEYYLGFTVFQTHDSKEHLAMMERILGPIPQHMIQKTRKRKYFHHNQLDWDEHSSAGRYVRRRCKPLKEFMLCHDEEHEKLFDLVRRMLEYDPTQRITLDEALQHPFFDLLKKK
Chain of 3',5'-cyclic-AMP phosphodiesterase 4B (Homo sapiens) (Q07343 whole entry, looked up): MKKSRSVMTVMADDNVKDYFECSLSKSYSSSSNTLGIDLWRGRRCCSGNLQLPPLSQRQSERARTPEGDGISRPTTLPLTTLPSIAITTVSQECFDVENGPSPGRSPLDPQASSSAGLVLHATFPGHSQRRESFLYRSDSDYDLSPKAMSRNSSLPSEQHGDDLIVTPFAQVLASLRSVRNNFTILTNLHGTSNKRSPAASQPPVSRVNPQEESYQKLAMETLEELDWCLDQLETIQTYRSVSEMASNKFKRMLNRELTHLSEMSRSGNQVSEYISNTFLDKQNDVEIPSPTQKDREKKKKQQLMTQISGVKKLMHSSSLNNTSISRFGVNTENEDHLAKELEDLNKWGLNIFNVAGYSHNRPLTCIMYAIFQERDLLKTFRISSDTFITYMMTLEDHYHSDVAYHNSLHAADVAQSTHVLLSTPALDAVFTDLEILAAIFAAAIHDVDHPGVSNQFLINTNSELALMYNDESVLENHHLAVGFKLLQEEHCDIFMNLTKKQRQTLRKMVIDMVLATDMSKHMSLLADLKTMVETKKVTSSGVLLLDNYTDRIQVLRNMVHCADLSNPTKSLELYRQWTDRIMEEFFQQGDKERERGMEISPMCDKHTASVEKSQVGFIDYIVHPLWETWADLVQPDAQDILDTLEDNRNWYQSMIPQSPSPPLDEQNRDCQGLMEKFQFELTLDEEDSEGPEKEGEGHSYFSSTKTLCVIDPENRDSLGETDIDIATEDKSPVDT
Chain of Cytochrome P450 1A2 (Homo sapiens) (P05177 whole entry, looked up): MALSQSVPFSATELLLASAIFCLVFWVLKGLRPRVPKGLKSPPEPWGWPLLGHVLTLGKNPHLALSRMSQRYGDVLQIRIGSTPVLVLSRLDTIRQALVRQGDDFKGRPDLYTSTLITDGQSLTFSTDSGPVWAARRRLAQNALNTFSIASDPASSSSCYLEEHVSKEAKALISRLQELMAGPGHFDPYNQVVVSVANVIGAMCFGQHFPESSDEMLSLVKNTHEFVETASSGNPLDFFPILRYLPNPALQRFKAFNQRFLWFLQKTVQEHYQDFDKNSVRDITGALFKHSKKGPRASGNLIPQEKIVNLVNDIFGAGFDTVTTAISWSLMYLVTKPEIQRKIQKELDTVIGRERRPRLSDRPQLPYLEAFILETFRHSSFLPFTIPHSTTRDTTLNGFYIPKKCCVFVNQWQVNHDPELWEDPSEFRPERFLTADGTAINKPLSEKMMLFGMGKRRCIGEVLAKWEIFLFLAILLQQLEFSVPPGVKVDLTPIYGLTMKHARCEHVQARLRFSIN
Chain of Ubiquitin carboxyl-terminal hydrolase 1 (Homo sapiens) (O94782 whole entry, looked up): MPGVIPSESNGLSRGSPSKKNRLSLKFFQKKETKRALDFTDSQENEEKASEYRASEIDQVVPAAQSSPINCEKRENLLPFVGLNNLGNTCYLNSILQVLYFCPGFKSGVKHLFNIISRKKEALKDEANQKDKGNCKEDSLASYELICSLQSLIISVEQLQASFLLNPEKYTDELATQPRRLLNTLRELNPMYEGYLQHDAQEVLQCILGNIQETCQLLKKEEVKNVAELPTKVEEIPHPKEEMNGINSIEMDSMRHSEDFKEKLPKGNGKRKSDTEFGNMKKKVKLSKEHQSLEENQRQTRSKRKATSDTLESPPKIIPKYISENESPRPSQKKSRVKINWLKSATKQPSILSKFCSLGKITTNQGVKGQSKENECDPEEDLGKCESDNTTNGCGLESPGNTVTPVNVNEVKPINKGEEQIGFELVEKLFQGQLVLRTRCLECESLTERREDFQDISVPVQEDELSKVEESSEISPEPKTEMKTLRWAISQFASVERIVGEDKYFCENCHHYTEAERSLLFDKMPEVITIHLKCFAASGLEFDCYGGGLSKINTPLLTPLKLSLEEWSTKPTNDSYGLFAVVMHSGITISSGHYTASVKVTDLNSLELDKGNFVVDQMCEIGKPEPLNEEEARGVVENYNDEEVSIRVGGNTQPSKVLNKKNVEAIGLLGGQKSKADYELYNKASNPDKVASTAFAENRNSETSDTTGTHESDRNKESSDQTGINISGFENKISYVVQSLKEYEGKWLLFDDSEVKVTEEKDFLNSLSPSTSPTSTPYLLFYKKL
Chain of Cytochrome P450 2D6 (Homo sapiens) (P10635 whole entry, looked up): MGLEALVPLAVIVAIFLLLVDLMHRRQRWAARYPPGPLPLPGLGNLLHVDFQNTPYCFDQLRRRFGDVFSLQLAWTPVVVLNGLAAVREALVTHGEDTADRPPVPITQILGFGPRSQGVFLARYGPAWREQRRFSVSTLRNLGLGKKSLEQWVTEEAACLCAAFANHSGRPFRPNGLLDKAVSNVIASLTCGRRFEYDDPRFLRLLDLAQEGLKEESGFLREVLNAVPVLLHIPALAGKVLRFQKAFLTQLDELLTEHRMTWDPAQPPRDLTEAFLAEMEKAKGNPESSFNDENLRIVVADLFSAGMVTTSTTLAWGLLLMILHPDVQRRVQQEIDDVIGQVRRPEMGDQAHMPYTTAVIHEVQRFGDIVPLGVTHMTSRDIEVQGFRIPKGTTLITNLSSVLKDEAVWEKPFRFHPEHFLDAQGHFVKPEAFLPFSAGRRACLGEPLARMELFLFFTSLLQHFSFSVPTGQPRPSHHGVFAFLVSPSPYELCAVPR

N#Cc1cccc(-c2ccc3ncnc(NC4CCNCC4)c3c2)c1
inactive: Potency [1] > 11.4 µM | activity change, negative = inhibition [2] -6.77% | activity change, negative = inhibition [4] 3.08% | activity, negative = inhibition [5] -3.89% | Potency [6] > 46 µM | Potency [7] > 46 µM | Potency [8] | Potency [9] | Potency [13] | outcome [14]
active: Potency [3] 15.8 µM | Potency [10] 12.6 µM | Potency [11] 14.1 µM | Potency [12] 14.1 µM

COc1c(O)cc2oc3cc(O)c(CC=C(C)C)c(O)c3c(=O)c2c1CC=C(C)C
active: Potency [3] 31.6 µM | Potency [15] 5.01 µM | Potency [18] 31.6 µM | Potency [19] 10 µM
inactive: Potency [7] > 20.6 µM | Potency [8] | Potency [9] | Potency [16] | Potency [17] | outcome [14]

O=c1c(-c2cc(F)cc(F)c2)nc2cncnc2n1C1CC1
active: Potency [3] 1.26 µM
inactive: Potency [1] > 11.4 µM | activity change, negative = inhibition [2] -12% | activity change, negative = inhibition [4] 2.52% | activity, negative = inhibition [5] -11.9% | Potency [6] > 9.22 µM | Potency [7] > 46 µM | Potency [8] | Potency [9] | Potency [15] | Potency [17] | Potency [10] | Potency [11] | Potency [12] | Potency [13] | outcome [14]

COc1ccc(CNc2ncncc2-c2ccccc2C(F)(F)F)c(OC)c1
inactive: Potency [1] > 11.4 µM | activity change, negative = inhibition [2] -23.4% | activity change, negative = inhibition [4] -7.18% | activity, negative = inhibition [5] 2.4% | Potency [6] > 46 µM | Potency [7] > 46 µM | Potency [8] | Potency [9] | Potency [17] | Potency [10] | Potency [11] | Potency [12] | Potency [13] | outcome [14]
active: Potency [3] 15.8 µM | Potency [16] 0.316 µM | Potency [18] 0.398 µM | Potency [19] 1.58 µM

Cc1nc2cnc(Oc3cccc(Cl)c3)nc2n(C2CC2)c1=O
inactive: Potency [1] > 11.4 µM | activity change, negative = inhibition [2] -22.3% | activity change, negative = inhibition [4] -5.3% | activity, negative = inhibition [5] -13.7% | Potency [6] > 9.22 µM | Potency [7] > 46 µM | Potency [8] | Potency [9] | Potency [10] | Potency [11] | Potency [12] | Potency [13] | outcome [14]
active: Potency [3] 6.31 µM

O=c1c(-c2ccccc2)nc2cnc(N3CCOCC3)nc2n1Cc1cccs1
active: Potency [3] 2.51 µM
inactive: Potency [1] > 11.4 µM | activity change, negative = inhibition [2] 20.9% | activity change, negative = inhibition [4] 14.9% | activity, negative = inhibition [5] 20.6% | Potency [6] > 9.22 µM | Potency [7] > 46 µM | Potency [8] | Potency [9] | Potency [10] | Potency [11] | Potency [12] | Potency [13] | outcome [14]
